Data taken from PMC5540273 (PLoS ONE, 2017).

Assays:
Settings in all cases: concentration: 1 μM, replicates: in singlicate; n = 1
[1] = test system: MARK3
[2] = test system: MARK4
[3] = test system: MAST1
[4] = test system: T1, MEK1
T1 construct: gene MAP2K1

[5] = test system: T2, MEK2
T2 construct: gene MAP2K2

[6] = test system: T3, MEK3
T3 construct: gene MAP2K3

[7] = test system: T4, MEK4
T4 construct: gene MAP2K4

[8] = test system: T5, MEK5
T5 construct: gene MAP2K5

[9] = test system: T6, MEK6
T6 construct: gene MAP2K6

[10] = test system: MELK
[11] = test system: MERTK
[12] = test system: MET
[13] = test system: T7, MINK
T7 construct: gene MINK1

[14] = test system: MKK7
[15] = test system: MKNK1
[16] = test system: MKNK2
[17] = test system: T8, MLCK
T8 construct: gene MYLK3

[18] = test system: T9, MLK1
T9 construct: gene MAP3K9

[19] = test system: MLK2
[20] = test system: MLK3
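Further: KINOMEscan kinase panel screen.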

With `Cl.Fc1ccccc1COc1ccc(Nc2ncnc3ccc(-c4nnc(C(F)(F)F)o4)cc23)cc1Cl` [GW424170] the “%Inh” value [1] was 0%, the “%Inh” value [2] was 0% and the “%Inh” value [3] was 0%. For the same compound, the “%Inh” value [4] was 0%, the “%Inh” value [5] was 0% and the “%Inh” value [6] was 0%. The “%Inh” value [7] was 28%, the “%Inh” value [8] was 10% and the “%Inh” value [9] was 0%. For the same compound, the “%Inh” value [10] was 0%, the “%Inh” value [11] was 10% and the “%Inh” value [12] was 0%. For the same compound, the “%Inh” value [13] was 0%, the “%Inh” value [14] was 0% and the “%Inh” value [15] was 0%. For the same compound, the “%Inh” value [16] was 0%, the “%Inh” value [17] was 0% and the “%Inh” value [18] was 0%. The “%Inh” value [19] was 0% and the “%Inh” value [20] was 3%.

With `Fc1cccc(COc2ccc(Nc3ncnc4nn5ccccc5c34)cc2Cl)c1` [GW689066] the “%Inh” value [1] was 0%, the “%Inh” value [2] was 0% and the “%Inh” value [3] was 23%. The “%Inh” value [4] was 0%, the “%Inh” value [5] was 0% and the “%Inh” value [6] was 0%. For the same compound, the “%Inh” value [7] was 8%, the “%Inh” value [8] was 45% and the “%Inh” value [9] was 0%. The “%Inh” value [10] was 5%, the “%Inh” value [11] was 6% and the “%Inh” value [12] was 0%. For the same compound, the “%Inh” value [13] was 0%, the “%Inh” value [14] was 0% and the “%Inh” value [15] was 4%. For the same compound, the “%Inh” value [16] was 0%, the “%Inh” value [17] was 4% and the “%Inh” value [18] was 0%. The “%Inh” value [19] was 0% and the “%Inh” value [20] was 0%.

In the case of `O=c1cc(N2CCOCC2)nc2n(Cc3cccc(Cl)c3)ccn12` [GSK2296823], the “%Inh” value [1] is reported as 0%, the “%Inh” value [2] is reported as 5% and the “%Inh” value [3] is reported as 0%. The “%Inh” value [4] was 8%, the “%Inh” value [5] was 0% and the “%Inh” value [6] was 0%. The “%Inh” value [7] was 4%, the “%Inh” value [8] was 13% and the “%Inh” value [9] was 0%. For the same compound, the “%Inh” value [10] was 0%, the “%Inh” value [11] was 15% and the “%Inh” value [12] was 0%. The “%Inh” value [13] was 0%, the “%Inh” value [14] was 12% and the “%Inh” value [15] was 0%. For the same compound, the “%Inh” value [16] was 15%, the “%Inh” value [17] was 0% and the “%Inh” value [18] was 0%. The “%Inh” value [19] was 19% and the “%Inh” value [20] was 0%.

For `Clc1cc(Nc2ncnc3cc[nH]c23)ccc1OCc1ccccn1`, the “%Inh” value [1] was 5%, the “%Inh” value [2] was 4% and the “%Inh” value [3] was 45%. For the same compound, the “%Inh” value [4] was 17%, the “%Inh” value [5] was 23% and the “%Inh” value [6] was 19%. The “%Inh” value [7] was 11%, the “%Inh” value [8] was 76% and the “%Inh” value [9] was 17%. The “%Inh” value [10] was 0%, the “%Inh” value [11] was 0% and the “%Inh” value [12] was 4%. For the same compound, the “%Inh” value [13] was 33%, the “%Inh” value [14] was 5% and the “%Inh” value [15] was 35%. For the same compound, the “%Inh” value [16] was 22%, the “%Inh” value [17] was 0% and the “%Inh” value [18] was 0%. The “%Inh” value [19] was 2% and the “%Inh” value [20] was 0%.

`COc1cc2ncnc(Nc3ccc(OCc4ccccc4Br)c(Cl)c3)c2cc1OC.Cl` [GI261590] was tested, and the “%Inh” value [1] was 1%, the “%Inh” value [2] was 11% and the “%Inh” value [3] was 0%. The “%Inh” value [4] was 19%, the “%Inh” value [5] was 13% and the “%Inh” value [6] was 0%. The “%Inh” value [7] was 0%, the “%Inh” value [8] was 98.9% and the “%Inh” value [9] was 0%. For the same compound, the “%Inh” value [10] was 0%, the “%Inh” value [11] was 7% and the “%Inh” value [12] was 0%. The “%Inh” value [13] was 0%, the “%Inh” value [14] was 0% and the “%Inh” value [15] was 0%. For the same compound, the “%Inh” value [16] was 11%, the “%Inh” value [17] was 0% and the “%Inh” value [18] was 0%. For the same compound, the “%Inh” value [19] was 11% and the “%Inh” value [20] was 9%.

`Fc1ccc(Nc2nccc(-c3c(-c4ccc(Cl)cc4)nn4ncccc34)n2)cc1F` [GW829058] was tested, and the “%Inh” value [1] was 34%, the “%Inh” value [2] was 25% and the “%Inh” value [3] was 26%. For the same compound, the “%Inh” value [4] was 29%, the “%Inh” value [5] was 42% and the “%Inh” value [6] was 27%. For the same compound, the “%Inh” value [7] was 30%, the “%Inh” value [8] was 14% and the “%Inh” value [9] was 13%. For the same compound, the “%Inh” value [10] was 0%, the “%Inh” value [11] was 0% and the “%Inh” value [12] was 3%. For the same compound, the “%Inh” value [13] was 14%, the “%Inh” value [14] was 23% and the “%Inh” value [15] was 0%. The “%Inh” value [16] was 2%, the “%Inh” value [17] was 9% and the “%Inh” value [18] was 2%. The “%Inh” value [19] was 12% and the “%Inh” value [20] was 4%.

With `Cn1ccc2ncnc(Oc3ccc(NC(=O)Nc4cccnc4)c(Cl)c3)c21` the “%Inh” value [1] was 0%, the “%Inh” value [2] was 4% and the “%Inh” value [3] was 0%. For the same compound, the “%Inh” value [4] was 0%, the “%Inh” value [5] was 0% and the “%Inh” value [6] was 0%. The “%Inh” value [7] was 0%, the “%Inh” value [8] was 5% and the “%Inh” value [9] was 0%. The “%Inh” value [10] was 10%, the “%Inh” value [11] was 6% and the “%Inh” value [12] was 15%. The “%Inh” value [13] was 0%, the “%Inh” value [14] was 0% and the “%Inh” value [15] was 10%. For the same compound, the “%Inh” value [16] was 0%, the “%Inh” value [17] was 0% and the “%Inh” value [18] was 14%. The “%Inh” value [19] was 2% and the “%Inh” value [20] was 0%.

In the case of `CCCc1ccc(S(=O)(=O)NC2CCN(c3ccnc(Nc4ccc(OC)cc4)n3)C2)cc1` (stereo not drawn) [GSK1379737], the “%Inh” value [1] is reported as 0%, the “%Inh” value [2] is reported as 0% and the “%Inh” value [3] is reported as 43%. For the same compound, the “%Inh” value [4] was 0%, the “%Inh” value [5] was 0% and the “%Inh” value [6] was 0%. For the same compound, the “%Inh” value [7] was 12%, the “%Inh” value [8] was 0% and the “%Inh” value [9] was 0%. For the same compound, the “%Inh” value [10] was 0%, the “%Inh” value [11] was 16% and the “%Inh” value [12] was 0%. For the same compound, the “%Inh” value [13] was 0%, the “%Inh” value [14] was 0% and the “%Inh” value [15] was 0%. For the same compound, the “%Inh” value [16] was 6%, the “%Inh” value [17] was 11% and the “%Inh” value [18] was 0%. For the same compound, the “%Inh” value [19] was 0% and the “%Inh” value [20] was 4%.

With `CC(C)(C)c1ccc(-n2cnc3c(N)ncnc32)cc1` [SKF-97263] the “%Inh” value [1] was 0%, the “%Inh” value [2] was 0% and the “%Inh” value [3] was 0%. The “%Inh” value [4] was 0%, the “%Inh” value [5] was 10% and the “%Inh” value [6] was 0%. For the same compound, the “%Inh” value [7] was 21%, the “%Inh” value [8] was 44% and the “%Inh” value [9] was 0%. The “%Inh” value [10] was 13%, the “%Inh” value [11] was 41% and the “%Inh” value [12] was 0%. For the same compound, the “%Inh” value [13] was 14%, the “%Inh” value [14] was 6% and the “%Inh” value [15] was 0%. For the same compound, the “%Inh” value [16] was 29%, the “%Inh” value [17] was 4% and the “%Inh” value [18] was 2%. The “%Inh” value [19] was 61% and the “%Inh” value [20] was 0%.
